The text below walks through data of the supplement of paper PMC11732987, “Enantioselective OTUD7B fragment discovery through chemoproteomics screening and high-throughput optimisation” (Communications Chemistry, 2025).

Molecules are shown by their SMILES. Values without a mark were called inactive.

What all share (assay): log2 ratio of Biotin-Ahx-Ub-VS probe labelling (fragment/DMSO); higher = less target engagement (more negative = stronger competition), active = hit call of the paper (q ≤ 0.05, log2 ratio ≤ -1)
Details in all cases: compound concentration: 200 uM; treatment time: 3 h

Assay [1] has as its target T1, OTUD6B (UniProt Q8N6M0).
T1 sequence (whole entry): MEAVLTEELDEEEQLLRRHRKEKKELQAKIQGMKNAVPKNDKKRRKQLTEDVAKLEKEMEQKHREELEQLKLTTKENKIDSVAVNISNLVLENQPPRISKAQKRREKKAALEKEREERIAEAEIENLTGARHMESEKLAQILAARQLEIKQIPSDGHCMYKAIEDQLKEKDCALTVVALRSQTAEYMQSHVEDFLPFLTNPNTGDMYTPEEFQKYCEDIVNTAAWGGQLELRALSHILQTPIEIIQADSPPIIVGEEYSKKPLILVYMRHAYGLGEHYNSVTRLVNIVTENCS
The essentials:
(§1)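 HEK293T lysate in Tris/CHAPS/IGEPAL buffer with protease inhibitors (495 µg per sample) was given fragment at 200 µM or vehicle for 3 h, in triplicate. It then received Biotin-Ahx-Ub-VS at 0.5 µM final for 1 h. Labelled DUBs were NeutrAvidin-enriched, digested with LysC and trypsin, and run by diaPASEF LC-MS/MS. Values are average log2 fragment/vehicle ratios by unpaired t-test on global-median-normalised Spectronaut quantities of proteins with ≥2 unique peptides.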

Assay [2] concerns the target T2, OTUD7B (UniProt Q6GQQ9).
T2 sequence (whole entry): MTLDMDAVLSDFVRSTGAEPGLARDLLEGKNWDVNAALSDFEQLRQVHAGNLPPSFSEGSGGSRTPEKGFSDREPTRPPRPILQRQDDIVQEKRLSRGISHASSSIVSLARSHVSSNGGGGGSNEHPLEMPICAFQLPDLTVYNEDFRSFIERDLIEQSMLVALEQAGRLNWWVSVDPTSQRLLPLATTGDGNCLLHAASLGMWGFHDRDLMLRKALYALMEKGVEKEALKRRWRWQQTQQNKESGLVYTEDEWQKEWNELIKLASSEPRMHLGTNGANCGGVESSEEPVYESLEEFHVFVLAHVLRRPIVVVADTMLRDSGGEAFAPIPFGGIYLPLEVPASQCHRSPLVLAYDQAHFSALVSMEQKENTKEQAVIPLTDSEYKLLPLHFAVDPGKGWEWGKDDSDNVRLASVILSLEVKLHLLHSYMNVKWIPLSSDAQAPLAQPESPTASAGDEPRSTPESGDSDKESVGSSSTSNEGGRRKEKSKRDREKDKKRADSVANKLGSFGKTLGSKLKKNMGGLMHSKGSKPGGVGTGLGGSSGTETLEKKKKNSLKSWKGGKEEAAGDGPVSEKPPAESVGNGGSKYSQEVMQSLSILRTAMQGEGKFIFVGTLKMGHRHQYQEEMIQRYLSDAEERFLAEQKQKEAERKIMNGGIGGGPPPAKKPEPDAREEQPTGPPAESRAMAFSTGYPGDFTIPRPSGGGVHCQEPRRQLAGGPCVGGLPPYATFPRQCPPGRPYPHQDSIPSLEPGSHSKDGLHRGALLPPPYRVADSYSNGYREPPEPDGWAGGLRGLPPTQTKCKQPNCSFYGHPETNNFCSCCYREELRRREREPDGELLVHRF
Put shortly:
as §1

Assay [3] has as its target PRPF8 (UniProt Q6P2Q9). Put shortly:
as §1

Assay [4] deals with T3, PSMD7 (UniProt P51665).
T3 sequence (whole entry): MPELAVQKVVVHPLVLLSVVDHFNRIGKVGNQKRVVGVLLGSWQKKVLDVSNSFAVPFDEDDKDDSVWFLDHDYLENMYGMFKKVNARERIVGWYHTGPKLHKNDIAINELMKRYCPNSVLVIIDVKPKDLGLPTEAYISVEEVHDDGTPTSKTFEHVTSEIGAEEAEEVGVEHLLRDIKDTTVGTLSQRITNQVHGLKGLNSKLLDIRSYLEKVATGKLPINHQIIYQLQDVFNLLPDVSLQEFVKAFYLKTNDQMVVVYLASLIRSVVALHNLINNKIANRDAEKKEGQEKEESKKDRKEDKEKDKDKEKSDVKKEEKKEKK
Put shortly: as §1

The target in assay [5] is UCHL1 (UniProt P09936). Put shortly: as §1
Assay [6] has as its target T4, UCHL3 (UniProt P15374).
T4 sequence (whole entry): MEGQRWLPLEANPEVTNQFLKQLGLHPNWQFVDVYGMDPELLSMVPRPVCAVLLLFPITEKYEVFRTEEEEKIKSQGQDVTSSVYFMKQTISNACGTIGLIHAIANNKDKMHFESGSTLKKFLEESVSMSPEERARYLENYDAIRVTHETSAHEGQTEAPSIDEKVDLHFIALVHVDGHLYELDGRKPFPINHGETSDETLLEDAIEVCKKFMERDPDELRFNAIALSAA
The essentials: as §1

The target in assay [7] is T5, UCHL5 (UniProt Q9Y5K5).
T5 sequence (whole entry): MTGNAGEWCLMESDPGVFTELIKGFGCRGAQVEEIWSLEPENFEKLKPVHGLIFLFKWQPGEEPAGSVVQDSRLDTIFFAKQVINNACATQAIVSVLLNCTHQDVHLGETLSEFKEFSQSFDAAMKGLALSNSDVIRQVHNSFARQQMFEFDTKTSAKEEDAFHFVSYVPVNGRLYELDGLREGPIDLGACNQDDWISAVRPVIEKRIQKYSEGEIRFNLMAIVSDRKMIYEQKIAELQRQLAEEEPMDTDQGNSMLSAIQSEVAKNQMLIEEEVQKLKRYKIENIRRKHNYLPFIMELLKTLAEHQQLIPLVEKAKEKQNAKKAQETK
The essentials:
as §1

Assay [8] addresses USP10 (UniProt Q14694). The essentials:
as §1

Assay [9] deals with T6, USP15 (UniProt Q9Y4E8).
T6 sequence (whole entry): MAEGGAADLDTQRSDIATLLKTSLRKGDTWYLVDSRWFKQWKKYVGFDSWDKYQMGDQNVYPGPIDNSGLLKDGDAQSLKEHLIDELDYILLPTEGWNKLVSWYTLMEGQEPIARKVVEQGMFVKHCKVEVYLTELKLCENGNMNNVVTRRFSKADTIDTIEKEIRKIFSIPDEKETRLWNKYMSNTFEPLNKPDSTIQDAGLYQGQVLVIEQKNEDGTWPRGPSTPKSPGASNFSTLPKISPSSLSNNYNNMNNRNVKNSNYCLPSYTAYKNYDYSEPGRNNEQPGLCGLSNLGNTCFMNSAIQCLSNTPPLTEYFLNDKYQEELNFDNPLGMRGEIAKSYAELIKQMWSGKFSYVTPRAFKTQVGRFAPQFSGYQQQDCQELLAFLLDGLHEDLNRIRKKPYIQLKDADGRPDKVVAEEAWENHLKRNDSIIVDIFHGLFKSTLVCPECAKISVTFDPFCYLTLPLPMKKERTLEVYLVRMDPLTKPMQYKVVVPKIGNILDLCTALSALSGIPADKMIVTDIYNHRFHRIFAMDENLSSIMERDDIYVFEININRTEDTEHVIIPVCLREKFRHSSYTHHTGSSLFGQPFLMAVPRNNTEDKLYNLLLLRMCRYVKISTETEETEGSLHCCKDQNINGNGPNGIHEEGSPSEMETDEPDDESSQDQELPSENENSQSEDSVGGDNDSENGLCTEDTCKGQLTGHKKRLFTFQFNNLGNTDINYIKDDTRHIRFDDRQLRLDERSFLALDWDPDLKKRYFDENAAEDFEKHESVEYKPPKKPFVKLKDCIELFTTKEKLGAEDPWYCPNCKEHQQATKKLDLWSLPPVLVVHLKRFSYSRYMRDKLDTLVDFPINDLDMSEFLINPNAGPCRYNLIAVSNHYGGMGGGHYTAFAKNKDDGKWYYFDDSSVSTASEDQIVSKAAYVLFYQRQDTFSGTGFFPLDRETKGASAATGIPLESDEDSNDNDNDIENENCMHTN
The essentials:
as §1

UCHL1, sequence (P09936 whole entry, looked up): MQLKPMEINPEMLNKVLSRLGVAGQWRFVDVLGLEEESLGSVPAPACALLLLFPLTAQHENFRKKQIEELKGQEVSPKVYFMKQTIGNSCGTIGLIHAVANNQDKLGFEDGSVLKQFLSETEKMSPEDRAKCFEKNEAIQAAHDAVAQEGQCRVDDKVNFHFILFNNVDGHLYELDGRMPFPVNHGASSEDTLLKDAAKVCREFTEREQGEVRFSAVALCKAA
USP10, sequence (Q14694 whole entry): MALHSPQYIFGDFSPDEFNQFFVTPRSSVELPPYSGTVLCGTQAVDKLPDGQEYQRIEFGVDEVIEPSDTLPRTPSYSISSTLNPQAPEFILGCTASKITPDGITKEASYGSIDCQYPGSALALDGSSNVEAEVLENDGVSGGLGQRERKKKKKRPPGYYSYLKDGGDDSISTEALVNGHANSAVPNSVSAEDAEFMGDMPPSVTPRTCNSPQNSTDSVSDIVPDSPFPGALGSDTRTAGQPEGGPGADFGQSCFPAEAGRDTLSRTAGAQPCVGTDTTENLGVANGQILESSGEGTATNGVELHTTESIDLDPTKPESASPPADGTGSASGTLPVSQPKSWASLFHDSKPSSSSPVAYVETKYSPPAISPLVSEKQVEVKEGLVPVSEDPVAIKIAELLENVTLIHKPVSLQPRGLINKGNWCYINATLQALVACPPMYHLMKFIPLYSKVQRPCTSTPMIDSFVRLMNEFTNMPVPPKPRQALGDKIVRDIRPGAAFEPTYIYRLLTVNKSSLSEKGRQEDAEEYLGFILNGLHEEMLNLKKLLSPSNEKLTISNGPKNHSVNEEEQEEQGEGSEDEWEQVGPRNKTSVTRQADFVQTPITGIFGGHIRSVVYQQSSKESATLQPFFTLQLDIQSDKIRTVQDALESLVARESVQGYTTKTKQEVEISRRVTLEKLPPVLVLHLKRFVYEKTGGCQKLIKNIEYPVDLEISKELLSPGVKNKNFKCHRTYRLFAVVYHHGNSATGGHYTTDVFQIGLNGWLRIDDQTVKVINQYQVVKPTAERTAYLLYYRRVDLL

For the compound `Cc1ccc(N2CCC(NC(=O)CCl)C2=O)cc1` (centres undefined), the “log2 ratio of Biotin-Ahx-Ub-VS probe labelling” value in assay [1] is 0.0252; in [2] it was -0.741; in assay [3], -0.0776; in [4], 0.0257; in assay [5], -1.67 (active); in assay [6], 0.299. Moreover, the “log2 ratio of Biotin-Ahx-Ub-VS probe labelling” value was -0.0673 in [7], -0.174 in assay [8] and 0.106 in [9].
